Several values for one entry are separate records, joined by “and”; a condition that tells them apart may be missing. Identical values can stand only once. Inconclusive results are not listed. The source holds several records for some structures; these can differ, active in one and inactive in another. Activity calls are given as the source filed them. Rule for the calls, unless noted: active = hit-call score of the fitted dose curve at least 0.9, where 1 is the maximum; inactive = score below 0.9.
Columns and labels:
[1] = read-out: TIMP metallopeptidase inhibitor 2 (TIMP2), TIMP2 (gene 7077); assay: BSK_hDFCGF_TIMP2: BioMAP Diversity Plus: hDFCGF Assay for TIMP metallopeptidase inhibitor 2 (TIMP2) Biomarker Activity (AID 2284289); conditions: primary human foreskin fibroblasts
How it was run: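 Primary human foreskin fibroblasts in the hDFCGF system, dosed for 24 h; TIMP-2 level measured by ELISA, fitted in the positive direction against DMSO; cytotoxicity checked in parallel by sulforhodamine B total protein staining.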

[2] = read-out: Interleukin-1 alpha (IL1a), IL1A (gene 3552); assay: BSK_IMphg_IL1a: BioMAP Diversity Plus: IMphg Assay for Interleukin-1 alpha (IL1a) Biomarker Activity (AID 2284290); conditions: primary human endothelial cells with macrophages
How it was run: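 Human venular endothelial cells co-cultured with macrophages, IMphg system. IL-1α is measured by ELISA 24 h after dosing and fitted in the positive direction against DMSO. Cytotoxicity is assessed by SRB staining of parallel cultures.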

[3] = read-out: E-selectin (Homo sapiens) (UniProt P16581); assay: BSK_IMphg_ESelectin: BioMAP Diversity Plus: IMphg Assay for Eselectin Biomarker Activity (AID 2284291); conditions: primary human endothelial cells with macrophages
How it was run: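 Human venular endothelial cell–macrophage co-culture, E-selectin measured by ELISA 24 h after chemical dosing. Signal fitted in the positive direction against DMSO as negative control and baseline.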

[4] = BSK_IMphg_SRB: Viability Assessment in the BioMAP Diversity Plus: IMphg Assay (AID 2284292); conditions: primary human endothelial cells with macrophages;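 note: measured one day after compound addition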
How it was run: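 Human venular endothelial cells with macrophages, 24 h after chemical dosing; total protein by 0.1% SRB staining after 10% TCA fixation, read at 560 nm. Positive-direction fitting versus DMSO baseline.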

[5] = read-out: Macrophage colony-stimulating factor (MCSF), CSF1 (gene 1435); assay: BSK_IMphg_MCSF: BioMAP Diversity Plus: IMphg Assay for Macrophage colony-stimulating factor (MCSF) Biomarker Activity (AID 2284293); conditions: primary human endothelial cells with macrophages
How it was run: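 Co-culture of human venular endothelial cells and macrophages, 24 hours of chemical exposure. M-CSF quantified by ELISA, with parallel SRB total-protein staining for cytotoxicity; activity fitted relative to DMSO.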

[6] = BSK_IMphg_SRB.Mphg: Macrophage Viability Assessment in the BioMAP Diversity Plus: IMphg Assay (AID 2284295); conditions: primary human endothelial cells with macrophages
How it was run: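 Venular endothelial cells co-cultured with macrophages, read 24 h after dosing. Total protein measured by 0.1% SRB staining after 10% TCA fixation, absorbance at 560 nm. Fitted in positive direction against DMSO baseline.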

[7] = read-out: Thrombomodulin, THBD (gene 7056); assay: BSK_LPS_Thrombomodulin: BioMAP Diversity Plus: LPS Assay for Thrombomodulin Biomarker Activity (AID 2284296); conditions: primary human HUVEC with PBMC
How it was run: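 Human umbilical vein endothelial cells co-cultured with PBMC and stimulated with LPS; cell-surface thrombomodulin measured by ELISA 24 hours after compound. Gain or loss versus DMSO; cytotoxicity checked by SRB staining in parallel cultures.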

CD69, CD69 (gene 969) = assay: BSK_LPS_CD69: BioMAP Diversity Plus: LPS Assay for CD69 Biomarker Activity (AID 2284303); conditions: primary human HUVEC with PBMC
How it was run: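 Human umbilical vein endothelial cells co-cultured with PBMC under LPS stimulation, chemical exposure 24 h; cell-surface CD69 measured by ELISA and fitted in the positive direction versus DMSO.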

[8] = CCTE_Mundy_HCI_iCellGluta_NOG_NeuriteLength: CCTE's Neurite Outgrowth Assay in iCellGluta cells for Neurite Length, Mundy Lab (AID 2284318; active = hit-call score of the fitted dose curve at least 0.9, where 1 is the maximum)
How it was run: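 Automated high-content imaging of betaIII-tubulin (Alexa Fluor-488) and Hoechst-stained cells gave neurite length, normalized to the DMSO baseline.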

TTR (gene 7276) = assay: CCTE_GLTED_hTTR_0.5uM: CCTE's human Transthyretin (hTTR) Inhibition Assay, with 0.5uM TTR, Great Lakes Toxicology and Ecology Division (GLTED) Lab (AID 2284320)
How it was run: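 Cell-free displacement assay in which human TTR at 0.5 uM was incubated with test chemical for 2 h. Displacement of the ANSA probe was read by fluorescence at 380 nm excitation/475 nm emission. Loss of signal was fitted in the positive direction versus DMSO.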

[9] = CCTE_Mundy_HCI_iCellGluta_NOG_NeuriteCount: CCTE's Neurite Outgrowth Assay in iCellGluta cells for Neurite Count, Mundy Lab (AID 2284342; active = hit-call score of the fitted dose curve at least 0.9, where 1 is the maximum;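 note: chemical exposure about 48 hours starting 2 hours after plating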)
[10] = Tanguay_ZF_120hpf_CRAN: Oregon State University Tanguay Lab 120 Hour Post-fertilization zebrafish Assay for Craniofacial Malformation (AID 2284397)
How it was run: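 Dechorionated Tropical 5D wild-type zebrafish embryos, one per well, were statically exposed from 6 to 120 hpf at 28C in 0.64% DMSO, with 5uM trimethyltin chloride as positive control. Craniofacial malformation was scored present/absent by brightfield microscopy, relative to DMSO.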

[11] = Tanguay_ZF_120hpf_AXIS: Oregon State University Tanguay Lab 120 Hour Post-fertilization zebrafish Assay for Axial Malformation (AID 2284398)
How it was run: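 Dechorionated 5D wild-type zebrafish embryos exposed statically, one per well, from 6 to 120 hpf at 28C, 0.64% DMSO. Axial malformation scored as present/absent by brightfield microscopy at 120 hpf; dead embryos not scored.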

[12] = Tanguay_ZF_120hpf_EDEM: Oregon State University Tanguay Lab 120 Hour Post-fertilization zebrafish Assay for Edema Malformation (AID 2284400)
How it was run: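 Dechorionated Tropical 5D wild-type embryos, one per well, statically exposed from 6 to 120 hpf at 28C in 0.64% DMSO. Edema scored present/absent by brightfield microscopy at 120 hpf; dead embryos not scored; fit versus DMSO.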

[13] = read-out: Interleukin-10 (IL10), IL10 (gene 3586); assay: BSK_IMphg_IL10: BioMAP Diversity Plus: IMphg Assay for Interleukin-10 (IL10) Biomarker Activity (AID 2284294); conditions: primary human endothelial cells with macrophages
How it was run: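 Human venular endothelial cells cocultured with macrophages, dosed 24 h; IL-10 measured by ELISA, activity relative to DMSO. Cytotoxicity assessed in parallel cultures by sulforhodamine B total-protein staining.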

IYD (gene 389434) = assay: CCTE_GLTED_hIYD: CCTE's human Iodotyrosine Deiodinase (xIYD) Inhibition Assay, Great Lakes Toxicology and Ecology Division (GLTED) Lab (AID 2284317; active = hit-call score of the fitted dose curve at least 0.9, where 1 is the maximum;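 note: cell-free human IYD enzyme made in baculovirus insect cells; iodide freed from monoiodotyrosine measured by cerium arsenite color change at 420 nm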)
How it was run: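 Human IYD expressed in a baculovirus-insect cell system was incubated 3 h with monoiodotyrosine and test chemical. Released iodide, separated on Dowex columns, was quantified by the Sandell-Kolthoff reaction at 420 nm; plates were normalized to MNT and DMSO/NaOH controls.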

Measured: AC50

E-selectin (Homo sapiens), sequence (P16581 whole entry, looked up): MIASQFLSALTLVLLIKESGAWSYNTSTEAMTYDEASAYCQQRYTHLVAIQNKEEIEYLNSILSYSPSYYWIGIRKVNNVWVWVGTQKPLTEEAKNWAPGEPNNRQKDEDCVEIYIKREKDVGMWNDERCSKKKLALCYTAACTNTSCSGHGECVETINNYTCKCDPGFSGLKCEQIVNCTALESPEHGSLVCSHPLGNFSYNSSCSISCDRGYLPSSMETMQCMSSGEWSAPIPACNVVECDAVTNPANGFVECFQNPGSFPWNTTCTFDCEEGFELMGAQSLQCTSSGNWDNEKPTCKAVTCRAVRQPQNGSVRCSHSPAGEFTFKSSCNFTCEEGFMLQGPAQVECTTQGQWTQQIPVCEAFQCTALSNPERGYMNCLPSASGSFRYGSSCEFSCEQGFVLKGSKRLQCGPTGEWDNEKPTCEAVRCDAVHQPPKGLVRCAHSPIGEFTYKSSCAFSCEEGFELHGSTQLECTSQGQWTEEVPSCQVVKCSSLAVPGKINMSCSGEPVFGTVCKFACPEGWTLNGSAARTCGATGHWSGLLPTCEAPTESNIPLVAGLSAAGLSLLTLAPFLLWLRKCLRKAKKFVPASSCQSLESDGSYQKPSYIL

O=C(O)C(F)(F)C(F)(F)C(F)(F)OC(F)(F)F
inactive: [1] | [2] | [3] | [4] | [5] | [6] | [7] | CD69, CD69 (gene 969) | [8] | [9] | [10] | [11] | [12]
active: TTR (gene 7276) 4.54 µM

FC(F)(F)C(F)(F)C(F)(F)C(F)(F)C(F)(F)C(F)(F)CC[Si](Cl)(Cl)Cl
active: [1] 0.519 µM | [6] 0.0514 µM
inactive: [1] | [2] | [3] | [4] | [5] | [6] | [7] | CD69, CD69 (gene 969) | [10] | [11] | [12]

NCC(F)(F)C(F)(F)C(F)(F)C(F)(F)C(F)(F)C(F)(F)C(F)(F)C(F)(F)F
inactive: [1] | [2] | [3] | [4] | [5] | [6] | [7] | CD69, CD69 (gene 969)

CCOC(=O)CC(=O)C(F)(F)C(F)(F)F
inactive: [1] | [2] | [3] | [4] | [5] | [13] | [6] | [7] | CD69, CD69 (gene 969) | [10] | [11] | [12]
active: TTR (gene 7276) 49.8 µM

NC(=O)C(F)(F)C(F)(F)C(F)(F)C(F)(F)C(F)(F)C(F)(F)C(F)(F)F
inactive: [1] | [2] | [3] | [4] | [5] | [13] | [6] | [7] | CD69, CD69 (gene 969) | [8] | [9] | [10] | [11] | [12]
active: TTR (gene 7276) 5.65 µM

NCC(F)(F)C(F)(F)C(F)(F)C(F)(F)C(F)(F)C(F)(F)F
inactive: [1] | [2] | [3] | [4] | [5] | [6] | [7] | CD69, CD69 (gene 969)

CO[Si](C)(CCC(F)(F)C(F)(F)C(F)(F)C(F)(F)C(F)(F)C(F)(F)F)OC
inactive: [1] | [2] | [3] | [4] | [5] | [13] | [6] | [7] | CD69, CD69 (gene 969) | [10] | [11] | [12]

NS(=O)(=O)C(F)(F)C(F)(F)C(F)(F)C(F)(F)C(F)(F)C(F)(F)F
active: [1] 54.6 µM | [2] 6.98 µM | [3] 30 µM and 21.3 µM | [5] 4.34 µM | [13] 28.1 µM and 22.7 µM | CD69, CD69 (gene 969) 26 µM and 22.3 µM | TTR (gene 7276) 0.329 µM
inactive: [1] | [2] | [4] | [5] | [6] | [7] | [10] | [11] | [12]

C[Si](Cl)(Cl)CCC(F)(F)C(F)(F)C(F)(F)C(F)(F)C(F)(F)C(F)(F)F
inactive: [1] | [2] | [3] | [4] | [5] | [6] | [7] | CD69, CD69 (gene 969) | [10] | [11] | [12]
active: [1] 0.236 µM

NC(=O)C(F)(F)C(F)(F)C(F)(F)C(F)F
inactive: [1] | [2] | [3] | [4] | [5] | [13] | [6] | [7] | CD69, CD69 (gene 969) | [10] | [11] | [12]
active: TTR (gene 7276) 45.2 µM

OCC(O)CC(F)(F)C(F)(F)C(F)(F)C(F)(F)F (configuration not stated)
inactive: [1] | [2] | [3] | [4] | [5] | [6] | [7] | CD69, CD69 (gene 969) | [10] | [11] | [12]
active: CD69, CD69 (gene 969) 220 nM

O=C(O)CCC(F)(F)C(F)(F)C(F)(F)C(F)(F)C(F)(F)C(F)(F)C(F)(F)F
inactive: [1] | [2] | [4] | [5] | [6] | [7] | CD69, CD69 (gene 969) | [8] | [9] | [10] | [11] | [12]
active: [3] 2.27 µM and 1.87 µM | [6] 4.29 µM | IYD (gene 389434) 160 µM | TTR (gene 7276) 3.34 µM
